The other results are listed elsewhere or left out. Activity calls are given as the source filed them. Cut-off read from the data, not from the text of the source: active = activation above about 17%; inactive = the rest.
Target: 5-hydroxytryptamine receptor 5A (Homo sapiens) (UniProt P47898)
Assay: activation of human 5-HT5A receptor – cell-based, luminescence, confirmation (AID 504915);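 note: 0% = cells with vehicle only and 100% = full reference agonist response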
Conditions: HTR5A agonist cell assay, at 9.3 µM, stronger effect = higher value

5-hydroxytryptamine receptor 5A (Homo sapiens), sequence (P47898 whole entry, looked up): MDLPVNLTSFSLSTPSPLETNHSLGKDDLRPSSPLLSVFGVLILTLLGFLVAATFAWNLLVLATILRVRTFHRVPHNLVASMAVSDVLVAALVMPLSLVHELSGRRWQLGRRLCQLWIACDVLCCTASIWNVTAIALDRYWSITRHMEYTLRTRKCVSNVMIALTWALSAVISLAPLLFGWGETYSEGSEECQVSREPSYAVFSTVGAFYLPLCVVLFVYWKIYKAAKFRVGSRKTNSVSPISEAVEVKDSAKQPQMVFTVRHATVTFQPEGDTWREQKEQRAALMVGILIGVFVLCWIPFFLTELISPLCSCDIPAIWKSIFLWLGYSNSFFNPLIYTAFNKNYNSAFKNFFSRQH

Row | SMILES | activation
1 | CC(=O)c1c(C)[nH]c(C(=O)OCC(=O)Nc2c(C)cccc2C)c1C | 1.01% (inactive)
2 | O=C(Nc1ccc(C(=O)N2CCOCC2)cc1)Nc1cccc(C(F)(F)F)c1 | 43.1% (active)
3 | CC(=O)N1CCN(c2ccccc2NC(=S)NC(=O)c2cc3ccccc3o2)CC1 | 4.36% (inactive)
4 | O=C(c1cccnc1)N(c1cc2sc(=O)oc2c2ccccc12)S(=O)(=O)c1ccccc1 | 2.35% (inactive)
5 | COc1ccc(C(=O)O/N=C(\N)Cc2ccc(Cl)cc2Cl)cc1OC | 10.9% (inactive)
6 | CN(c1ccccc1)S(=O)(=O)c1cc(C(=O)N2CCN(c3ncccn3)CC2)ccc1Cl | -3.34% (inactive)
7 | CC(NC(=O)c1cc(-c2ccccc2)on1)c1ccccc1 (centres undefined) | -0.01% (inactive)
8 | Cc1ccccc1CN1CCN(CC(=O)NCc2ccccn2)C1=O | 3.7% (inactive)
9 | CCC(C)NC(=O)CCCc1ccccc1 (centres undefined) | 0.89% (inactive)

Reference: PubChem BioAssay AID504915 (The Scripps Research Institute Molecular Screening Center, 2011)
